{
  "source": "PubChem BioAssay (NCI)",
  "note": "About 83,000 compounds went through this panel and 20% of them were active in at least one assay; those are over-represented in the sample as a whole.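 Plates (96-well) were seeded with cells, treated with compound at one concentration, and incubated for 48 hours before percent growth was determined.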 Unmarked numbers belong to inactive results. Activity calls are given as the source filed them. Rule for the calls: active = growth percent below 10; inactive = the rest.",
  "data": [
    {"system": "HT29 colon", "assay": "NCI-60 one-dose screen, 48 h (100 = growth as untreated, 0 = no growth, -100 = all killed)", "conditions": "10 µM unless noted", "values": [
      {"smiles": "CNC(=O)c1cc(Oc2ccc(CC(=O)Nc3cc(C(C)(C)C)cn3C)cc2)ccn1", "growth": "88%"},
      {"smiles": "COc1ccccc1C(=O)O/N=C(\\N)Cc1cccc2ccccc12", "growth": "77.7%"},
      {"smiles": "COc1cc(/C=C2\\CN(C)C/C(=C\\c3cc(CN4CCOCC4)c(O)c(OC)c3)C2=O)cc(CN2CCOCC2)c1O", "growth": "6.39% (active)"},
      {"smiles": "O=C1c2ccc3c4c(ccc(c24)C(=O)N1CCCCO)C(=O)N(CCCCO)C3=O", "growth": "10.9%"},
      {"smiles": "COc1ccc(-c2cc(=O)c3c(OC)c4ccoc4c(/C=C/C=O)c3o2)cc1", "growth": "79.1%"},
      {"smiles": "COc1ccc2occ(C3=C(c4c[nH]c5ccccc45)C(=O)NC3=O)c2c1", "growth": "17.2%"},
      {"smiles": "CCCC(=O)CC(C)=O.CCCC(=O)CC(C)=O.[Cu]", "growth": "94.9%"},
      {"smiles": "O=C(Nc1ccc(N2CCNCC2)cc1)c1[nH]ncc1Nc1cc(C2CC2)ncn1", "growth": "49.2%"},
      {"smiles": "Nc1ccc(-c2nc3cc(Oc4ccc(Oc5ccc6[nH]c(-c7ccc(N)cc7)nc6c5)cc4)ccc3[nH]2)cc1", "growth": "70.2%"},
      {"smiles": "Oc1c(CN2CCN(c3ccccc3F)CC2)cc(Br)c2cccnc12", "growth": "-63.1% (active)"},
      {"smiles": "CC(=Nc1ccccc1)C1=C(O)C(Cc2ccc(F)cc2)NC1=O", "note": "(stereo not drawn)", "growth": "2.78% (active)"},
      {"smiles": "NCCOc1ncccc1/C=C1\\c2ccccc2-c2ccc(F)cc21", "growth": "13%"},
      {"smiles": "CCOC(=O)C1=C(C)N=c2s/c(=C\\c3cc(Cl)ccc3O)c(=O)n2C1c1ccc(OC)cc1", "note": "(stereo not drawn)", "growth": "72.9%"},
      {"smiles": "CCCCC(O)(c1ccc(Cl)cc1)C(CN1CCOCC1)c1ccc(Cl)cc1", "note": "(stereo not drawn)", "growth": "53.7%"},
      {"smiles": "O=C(/C=C/c1ccc(C(F)(F)F)cc1)c1ccc(Nc2nc(NCCO)nc(Nc3ccc(Cl)cc3)n2)cc1", "growth": "5.76% (active)"},
      {"smiles": "OC(c1ccccc1)c1nnc(SCc2ccccc2)n1Cc1ccccc1", "note": "(stereo not drawn)", "growth": "103%"},
      {"smiles": "CCOC(=O)c1cnc2ccc(Cl)cc2c1NCCCN(C)C", "growth": "27.3%"},
      {"smiles": "CC(=O)c1ccc(Cc2ccc(C(C)=O)s2)s1", "growth": "103%"},
      {"smiles": "CCCCC1CCc2cccc3c(SCC(=O)N(C)c4ccc(Cl)cc4)cc[n+]1c23", "note": "(stereo not drawn)", "growth": "106%"},
      {"smiles": "CCN1C(=O)N(CC)C2C1NN=c1s/c(=C3\\C(=O)N(C(C)C)c4ccccc43)c(=O)n12", "note": "(stereo not drawn)", "growth": "2.15% (active)"},
      {"smiles": "Cc1ccc2cccc(Oc3ccc(Nc4ncnc5onc(-c6ccccc6)c45)cc3)c2n1", "growth": "57.2%"},
      {"smiles": "O=C(NC1C(O)OC(CO)C(O)C1O)NS(=O)(=O)c1ccc(Cl)cc1", "note": "(stereo not drawn)", "growth": "93.2%"},
      {"smiles": "O=C(Cc1ccccc1)NC(c1ccc(Cl)cc1)c1c(O)ccc2ccccc12", "note": "(stereo not drawn)", "growth": "12.8%"},
      {"smiles": "CC(=O)c1ccc2oc(=O)n(Cc3ccc(C#N)cc3)c(=O)c2c1", "growth": "112%"},
      {"smiles": "O=C(O)CCC(=O)c1ccc(C2CCCCCC2)cc1", "growth": "91.6%"},
      {"smiles": "COc1ccc(Cn2c(Br)c3c(c2-c2cc(OC)c(OC)c(OC)c2)CCc2sc(NC(=O)c4ccc(OC)cc4)nc2-3)cc1", "growth": "101%"},
      {"smiles": "O=c1c2cc(F)ccc2sc2c(Nc3ccncc3)nc3ccccc3c12", "growth": "-58.1% (active)"},
      {"smiles": "N#Cc1c(N)nc2c(c1N)C(c1ccc(F)cc1)c1ccc(N)cc1O2", "note": "(stereo not drawn)", "growth": "112%"},
      {"smiles": "CC(=S)NC(=O)C(=O)/C=C1/NC(=O)C(=O)S1", "growth": "110%"},
      {"smiles": "CCOC(=O)c1cc2c(n1Cc1ccccc1OC)-c1oncc1CCC2", "growth": "10.1%"},
      {"smiles": "COc1cc(/C=C2\\CN(C)C/C(=C\\c3cc(CN4CCCC4)c(O)c(OC)c3)C2=O)cc(CN2CCCC2)c1O", "growth": "25.6%"},
      {"smiles": "COc1c(B(O)O)cccc1-c1nc2ccc3[nH]ncc3c2c2c1C1CCC2C1", "note": "(stereo not drawn)", "growth": "71.9%"},
      {"smiles": "COc1cc(OC)cc(N2C(=O)N(Cc3ccc(C(C)(C)C)cc3)c3ccccc3S2(=O)=O)c1", "growth": "93.7%"},
      {"smiles": "C[C@@H](C(=O)NCCCC#Cc1cnc(Nc2ccc(C#N)cc2)nc1NC1CC1)N(C)C(=O)/C=C/CN(C)C", "growth": "19.3%"},
      {"smiles": "NCCNc1nc2ccccc2c2c(=O)c3cc(F)cc(Cl)c3sc12", "growth": "-64.3% (active)"},
      {"smiles": "c1ccc2cc3c(Nc4ccc(N5CCOCC5)cc4)ccnc3cc2c1", "growth": "98.1%"},
      {"smiles": "O=C(Cn1cc(COc2ncnc3c2cnn3-c2ccccc2)nn1)Nc1ccccn1", "growth": "110%"},
      {"smiles": "CNCCNc1nc2ccccc2c2c(=O)c3cccc(C)c3sc12", "growth": "-25.6% (active)"},
      {"smiles": "Cn1nc(C(C)(C)C)cc1NC(=O)Cc1ccc(/C=C2\\C(=O)Nc3ccccc32)cc1", "growth": "58.4%"}
    ]},
    {"system": "SNB-75 CNS", "assay": "NCI-60 one-dose screen, 48 h (100 = growth as untreated, 0 = no growth, -100 = all killed)", "conditions": "10 µM unless noted", "values": [
      {"smiles": "CNC(=O)c1cc(Oc2ccc(CC(=O)Nc3cc(C(C)(C)C)cn3C)cc2)ccn1", "growth": "52.4%"},
      {"smiles": "COc1ccccc1C(=O)O/N=C(\\N)Cc1cccc2ccccc12", "growth": "67%"},
      {"smiles": "COc1cc(/C=C2\\CN(C)C/C(=C\\c3cc(CN4CCOCC4)c(O)c(OC)c3)C2=O)cc(CN2CCOCC2)c1O", "growth": "26.3%"},
      {"smiles": "O=C1c2ccc3c4c(ccc(c24)C(=O)N1CCCCO)C(=O)N(CCCCO)C3=O", "growth": "54.2%"},
      {"smiles": "COc1ccc(-c2cc(=O)c3c(OC)c4ccoc4c(/C=C/C=O)c3o2)cc1", "growth": "-1.37% (active)"},
      {"smiles": "COc1ccc2occ(C3=C(c4c[nH]c5ccccc45)C(=O)NC3=O)c2c1", "growth": "16.6%"},
      {"smiles": "CCCC(=O)CC(C)=O.CCCC(=O)CC(C)=O.[Cu]", "growth": "116%"},
      {"smiles": "O=C(Nc1ccc(N2CCNCC2)cc1)c1[nH]ncc1Nc1cc(C2CC2)ncn1", "growth": "31.5%"},
      {"smiles": "Nc1ccc(-c2nc3cc(Oc4ccc(Oc5ccc6[nH]c(-c7ccc(N)cc7)nc6c5)cc4)ccc3[nH]2)cc1", "growth": "115%"},
      {"smiles": "Oc1c(CN2CCN(c3ccccc3F)CC2)cc(Br)c2cccnc12", "growth": "-92.2% (active)"},
      {"smiles": "CC(=Nc1ccccc1)C1=C(O)C(Cc2ccc(F)cc2)NC1=O", "note": "(stereo not drawn)", "growth": "17.9%"},
      {"smiles": "NCCOc1ncccc1/C=C1\\c2ccccc2-c2ccc(F)cc21", "growth": "15.7%"},
      {"smiles": "CCOC(=O)C1=C(C)N=c2s/c(=C\\c3cc(Cl)ccc3O)c(=O)n2C1c1ccc(OC)cc1", "note": "(stereo not drawn)", "growth": "89%"},
      {"smiles": "CCCCC(O)(c1ccc(Cl)cc1)C(CN1CCOCC1)c1ccc(Cl)cc1", "note": "(stereo not drawn)", "growth": "39.6%"},
      {"smiles": "O=C(/C=C/c1ccc(C(F)(F)F)cc1)c1ccc(Nc2nc(NCCO)nc(Nc3ccc(Cl)cc3)n2)cc1", "growth": "37.4%"},
      {"smiles": "OC(c1ccccc1)c1nnc(SCc2ccccc2)n1Cc1ccccc1", "note": "(stereo not drawn)", "growth": "76.3%"},
      {"smiles": "CCOC(=O)c1cnc2ccc(Cl)cc2c1NCCCN(C)C", "growth": "35.6%"},
      {"smiles": "CC(=O)c1ccc(Cc2ccc(C(C)=O)s2)s1", "growth": "96.9%"},
      {"smiles": "CCCCC1CCc2cccc3c(SCC(=O)N(C)c4ccc(Cl)cc4)cc[n+]1c23", "note": "(stereo not drawn)", "growth": "109%"},
      {"smiles": "CCN1C(=O)N(CC)C2C1NN=c1s/c(=C3\\C(=O)N(C(C)C)c4ccccc43)c(=O)n12", "note": "(stereo not drawn)", "growth": "41.2%"},
      {"smiles": "Cc1ccc2cccc(Oc3ccc(Nc4ncnc5onc(-c6ccccc6)c45)cc3)c2n1", "growth": "78.1%"},
      {"smiles": "O=C(NC1C(O)OC(CO)C(O)C1O)NS(=O)(=O)c1ccc(Cl)cc1", "note": "(stereo not drawn)", "growth": "94%"},
      {"smiles": "O=C(Cc1ccccc1)NC(c1ccc(Cl)cc1)c1c(O)ccc2ccccc12", "note": "(stereo not drawn)", "growth": "40%"},
      {"smiles": "CC(=O)c1ccc2oc(=O)n(Cc3ccc(C#N)cc3)c(=O)c2c1", "growth": "87.3%"},
      {"smiles": "O=C(O)CCC(=O)c1ccc(C2CCCCCC2)cc1", "growth": "96.5%"},
      {"smiles": "COc1ccc(Cn2c(Br)c3c(c2-c2cc(OC)c(OC)c(OC)c2)CCc2sc(NC(=O)c4ccc(OC)cc4)nc2-3)cc1", "growth": "82.4%"},
      {"smiles": "O=c1c2cc(F)ccc2sc2c(Nc3ccncc3)nc3ccccc3c12", "growth": "56.5%"},
      {"smiles": "N#Cc1c(N)nc2c(c1N)C(c1ccc(F)cc1)c1ccc(N)cc1O2", "note": "(stereo not drawn)", "growth": "86.6%"},
      {"smiles": "CC(=S)NC(=O)C(=O)/C=C1/NC(=O)C(=O)S1", "growth": "95.5%"},
      {"smiles": "CCOC(=O)c1cc2c(n1Cc1ccccc1OC)-c1oncc1CCC2", "growth": "-2.26% (active)"},
      {"smiles": "COc1cc(/C=C2\\CN(C)C/C(=C\\c3cc(CN4CCCC4)c(O)c(OC)c3)C2=O)cc(CN2CCCC2)c1O", "growth": "75.3%"},
      {"smiles": "COc1c(B(O)O)cccc1-c1nc2ccc3[nH]ncc3c2c2c1C1CCC2C1", "note": "(stereo not drawn)", "growth": "2.23% (active)"},
      {"smiles": "COc1cc(OC)cc(N2C(=O)N(Cc3ccc(C(C)(C)C)cc3)c3ccccc3S2(=O)=O)c1", "growth": "73.9%"},
      {"smiles": "C[C@@H](C(=O)NCCCC#Cc1cnc(Nc2ccc(C#N)cc2)nc1NC1CC1)N(C)C(=O)/C=C/CN(C)C", "growth": "80.5%"},
      {"smiles": "NCCNc1nc2ccccc2c2c(=O)c3cc(F)cc(Cl)c3sc12", "growth": "44.6%"},
      {"smiles": "c1ccc2cc3c(Nc4ccc(N5CCOCC5)cc4)ccnc3cc2c1", "growth": "101%"},
      {"smiles": "O=C(Cn1cc(COc2ncnc3c2cnn3-c2ccccc2)nn1)Nc1ccccn1", "growth": "71.9%"},
      {"smiles": "CNCCNc1nc2ccccc2c2c(=O)c3cccc(C)c3sc12", "growth": "38.4%"},
      {"smiles": "Cn1nc(C(C)(C)C)cc1NC(=O)Cc1ccc(/C=C2\\C(=O)Nc3ccccc32)cc1", "growth": "75.1%"}
    ]}
  ]
}
